Screening data (PubChem)
12-LOX inh – ALOX12 (human) lipoxygenase inhibition; purified 12hLO, xylenol orange hydroperoxide absorbance; Potency, µM (highest dose often 108 µM), for inactives: at the highest dose activity change, negative = inhibition, usual class: inhibitors; 1.1% of 580,000 active
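Hydroperoxide product was detected by ferrous iron/xylenol orange as the 573 to 405 nm absorbance ratio. Arachidonic acid at 40 uM (final) was turned over for 30 min at room temperature by 150 nM human 12hLO, pH 7.0 Hepes buffer, after 15 min compound preincubation.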
VP16 counter – inhibits Gal4-VP16 luciferase reporter, ROR gamma counter-screen | Drosophila S2 Gal4-VP16 UAS-luciferase, luminescence, 20 h | Potency, µM (series often up to 53.6 µM), for the others: at the top dose activity, negative = inhibition, hits mostly inhibitors | 3.5% of 310,000 active | AID 2546;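 also: Gal4-VP16 expression switched on by copper sulfate through the metallothionein promoter; nearly all actives have a fitted effect of over 50% in size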
DT40 TDP1 CPT – DT40-hTDP1 cell growth loss with CPT; 12% of 420,000 active; chicken DT40 Tdp1-/-;hTDP1 cells + 20 nM CPT, ATP luminescence, 48 h; Potency, µM (doses to about 46.2 µM), without a hit: at the top dose activity change, negative = growth inhibition, actives largely listed as inhibitors; also: nearly all actives have a fitted effect of over 55% in size
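Chicken DT40 Tdp1-/- cells complemented with human TDP1, 400 cells/well, exposed to compounds plus 20 nM camptothecin for at least 48 h at 37 C; viability read as ATP content by CellTiter-Glo luminescence.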
ELG1 repair inh – ELG1-dependent DNA repair inhibition. HEK293T ELG1-luciferase reporter, luminescence, 16 h; DNA damage induced by 5-fluorouridine. Potency, µM (series often up to 46.1 µM), for inactives: at the top dose activity change, negative = inhibition, most hits filed as inhibitors. 2.3% of 330,000 active. AID 504467; also: nearly all actives have a fitted effect of over 55% in size
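5-Fluorouridine DNA damage + compound/DMSO, 2,000 cells/well, 16 h, 37 °C/5% CO2. ONE-Glo, 30 min RT, luminescence. Readout = decrease in reporter signal.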
RORgamma inh – ROR gamma (mouse) transcription inhibition; 5.4% of 310,000 active; AID 2551; Drosophila S2 Gal4-RORgamma UAS-luciferase reporter, 20 h; Potency, µM (highest dose often 53.6 µM), without a hit: at the top dose activity change, negative = inhibition, most hits filed as inhibitors; P51450; also: nearly all actives have a fitted effect of over 60% in size
Target sequence (P51450 whole entry, looked up, the tested form may be a part): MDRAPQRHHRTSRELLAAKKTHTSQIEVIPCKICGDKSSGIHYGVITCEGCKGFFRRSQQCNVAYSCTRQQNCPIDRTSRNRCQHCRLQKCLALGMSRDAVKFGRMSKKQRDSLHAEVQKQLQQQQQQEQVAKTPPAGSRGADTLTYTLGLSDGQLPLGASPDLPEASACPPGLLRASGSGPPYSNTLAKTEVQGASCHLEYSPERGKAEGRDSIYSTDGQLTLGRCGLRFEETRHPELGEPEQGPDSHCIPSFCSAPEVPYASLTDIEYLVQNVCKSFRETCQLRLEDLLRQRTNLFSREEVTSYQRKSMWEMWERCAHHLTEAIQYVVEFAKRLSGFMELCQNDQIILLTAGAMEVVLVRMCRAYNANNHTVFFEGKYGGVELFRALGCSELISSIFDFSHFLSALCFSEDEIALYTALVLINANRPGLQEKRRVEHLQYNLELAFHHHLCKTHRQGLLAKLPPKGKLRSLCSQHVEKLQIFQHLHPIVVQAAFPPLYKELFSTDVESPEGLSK
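Drosophila Schneider cells stably carrying a metallothionein-driven Gal4 DBD–ROR gamma fusion and a UAS-Photinus luciferase reporter were exposed to compound for 1 hr, then induced with copper sulfate (700 uM final) for 20 hr at ambient temperature before luminescence reading.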
TDP1 cell noCPT – qHTS for Inhibitors of human tyrosyl-DNA phosphodiesterase 1 (TDP1): qHTS in cells in absence of CPT. DT40 Tdp1-/- hTDP1 cells, no CPT, ATP luminescence, 48 h. Potency, µM (series often up to 46.2 µM), for inactives: at the highest dose activity change, negative = growth inhibition, hits mostly inhibitors. 15% of 420,000 active; also: nearly all actives have a fitted effect of over 55% in size
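Camptothecin absent (DMSO only). Human TDP1-complemented DT40 knockout cells, 400 cells/well, 37 °C for minimum 48 hr; ATP measured via CellTiter-Glo, 30 min dark incubation, luminescence.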
* = called active by the depositor; ? = inconclusive; / = no result shown. In the library only some 15% were active in any assay of this set; here they are far more common. Calls follow the shape of the dose curve; as a rule, active = well fitted curve in the direction sought with a large enough effect; inconclusive = small, poorly fitted or top-dose-only effect, or another doubt; inactive = no such curve, though single readings can be large; an effect the other way counts as inactive or inconclusive. % is scaled to controls: 0 for no effect and ±100 for the full control effect; potency is read from the fitted curve at half-maximal effect.

SMILES	12-LOX inh	VP16 counter	DT40 TDP1 CPT	ELG1 repair inh	RORgamma inh	TDP1 cell noCPT
Cc1ccc(-c2[nH]ncc2CN2C[C@@H](CO)[C@H](NC(=O)C3CC3)C2)cc1	34.5%	/	/	/	/	/
Cc1nc(CCNS(=O)(=O)c2c(C)nn(C)c2C)no1	-5.2%	/	/	/	/	/
Cc1cc(C)c(C(O)c2ncc(-c3ccccc3F)[nH]2)c(C)c1 (stereo not drawn)	-0.5%	/	14.6µM*	/	/	?
CN(C)CCN(C(=O)c1ccc2c(c1)OCCO2)c1nc2cc3c(cc2s1)OCO3	/	9.6%	-10.0%	26.1%	-7.6%	-12.2%
O=C(Cn1c(=O)oc2ccccc21)Nc1cccc(Cl)c1	13.1%	17.6%	?	-1.1%	6.0%	?
Cc1ccc(-n2c(=O)c3oc4ccccc4c3n(Cc3cccc(F)c3)c2=O)cc1C	-25.1%	/	25.9µM*	/	/	?
Clc1ccccc1C1Nc2cccc3cccc(c23)N1	4.3%	2.6%	?	-9.1%	-13.9%	?
COc1cc(/C=C2/C(=O)c3cccc([N+](=O)[O-])c3C2=O)c(Br)cc1O	17.8µM*	35.5µM*	6.51µM*	?	?	5.17µM*
COc1cccc(NC(=O)CSc2cc(C)c3ccccc3n2)c1	-24.5%	/	?	/	/	?
O=C(NCC1COc2ccccc2O1)C1CCCN(S(=O)(=O)c2cccc3cccnc23)C1 (stereo not drawn)	317.3%	-3.0%	20.6µM*	14.6µM*	-34.3%	?
CC1(C)c2ccccc2C(=O)c2ccccc21	0.1%	/	-29.7%	/	/	?
COCCNC(=O)c1ccc(CSCc2cccc(Cl)c2)o1	0.0%	19.0%	?	-0.1%	39.7%	?
Cc1ccc(C(=O)N2CCc3cc(CNC(=O)CCc4ccccc4)ccc32)cc1	-9.7%	/	?	/	/	?
Cc1cccc(OCC(O)CN2CCc3ccccc3C2)c1 (stereo not drawn)	-21.6%	-4.4%	?	-4.9%	2.0%	?
CSCCC1NC(=O)N(CC(=O)Nc2c(Cl)cc(Cl)cc2Cl)C1=O (stereo not drawn)	?	-3.2%	16.4µM*	-0.1%	0.2%	?
Nc1nc(N)c(N=Nc2ccc(S(N)(=O)=O)cc2)c(=O)[nH]1	39.8µM*	5.3%	-5.1%	24.9%	-3.0%	-9.9%
O=C(NCc1ccccc1)C1CCC(=O)N1C1CCN(C(=O)c2ccc3c(c2)OCO3)CC1 (stereo not drawn)	28.8%	/	/	/	/	/
Cc1ccc(Sc2ccc([N+](=O)[O-])cc2[N+](=O)[O-])nc1	-4.7%	?	2.59µM*	14.6%	-43.3%	2.91µM*
Cc1cccc(NC(=O)/C(=C\c2ccc([N+](=O)[O-])o2)NC(=O)c2ccc(Cl)cc2)c1	?	0.1%	?	-3.5%	29.7%	?
c1ccc(-[n+]2nc(Nc3cccc4ccccc34)sc2-c2c3ccccc3cc3ccccc23)cc1	/	/	?	-11.7%	/	14.6µM*
Cc1ccc(NC(=O)c2cc(N3C(=O)C=CC3=O)ccc2N2CCOCC2)cc1Cl	12.6µM*	3.16µM*	4.11µM*	12.1%	5.62µM*	3.66µM*
Fc1ccc(Nc2nc(-c3ccccc3)no2)cc1	1.5%	/	/	/	/	/
NS(=O)(=O)c1ccc(CCNC(=O)CSc2nc3ccsc3c(=O)n2CCCCCC(=O)O)cc1	-0.1%	-3.8%	-0.1%	11.3%	7.94µM*	?
CNc1ccc(-c2nc3ccccc3s2)cc1	/	?	/	/	1.41µM*	/
COc1ccc(C(CNC(=O)c2cc3ccccc3o2)N2CCCCC2)cc1 (stereo not drawn)	1.1%	12.8%	?	1.9%	-11.1%	20.6µM*
COc1ccccc1NC(=O)Cn1c(=O)c2c(ncn2CC(C)C)n(CC(C)C)c1=O	-3.2%	/	/	/	/	/
